# Hit rate of the full screen: of about 48,000 compounds, about 13,000 (27%) showed an effect of 50% or more. The list shows a part of the results.
# Tested on: Wolbachia pipientis
# Test: Anti-Wolbachia Cell-Based Screen
# Type: functional
# Parameters: scale not given: in the data most compounds retested in dose-response had high values
# Details: 5 µM
row,Structure (SMILES),Percent Effect [%]
1,COc1cccc(-c2noc(-c3ccc(NCC4CC4)nc3)n2)c1OC,-9.972
2,COc1ccccc1CC(C)(C)NC(=O)CC(F)(F)F,-8.852
3,Cc1csc2c(C3CCN(C(=O)Cn4cncn4)CC3)nc(C)n12,67.21
4,c1cc(-c2n[nH]cc2-c2ccnc(N3CCCCCC3)n2)ccn1,91.97
5,CC(=O)N1CCCN(C(=O)NCCCN(C)S(C)(=O)=O)CC1,-3.578
6,CN(C)CCNC(=O)c1ccc2c(-c3nccs3)noc2c1,-16.02
7,CCn1c2c(ccc1=O)CC(N)CC2 (stereo not given),-10.57
8,Cn1c(=O)c2sccc2n(Cc2ccccc2)c1=O,-1.761
9,CC(C)(C)NC(=O)c1ccccc1NC(=O)c1ccncc1,2.582
10,Cc1nc(CN2CCCCC2Cn2cncn2)nc2ccccc12 (stereo not given),1.919
11,CCN(Cc1cc(Cl)ccc1OC)Cc1nccn1C,-15.12
12,C=C(Cl)CN1CCC(C(=O)c2cc(F)ccc2F)CC1,-0.07038
13,COc1ccccc1CN(Cc1nc(CC(C)C)no1)C1CC1,68.8
14,CCCS(=O)(=O)N1CCC2(CN(c3cnn(C)c3)C(=O)CN2C)C1.O=C(O)C(F)(F)F (stereo not given),-3.589
15,CN(C)CCN1CCN(C)C2(CCN(c3nccs3)CC2)C1=O,-6.968
16,CCc1nc(CN(C(C)=O)C2CCN(CCc3cccs3)C2)no1 (stereo not given),109.6
17,CCOC(=O)CCCc1ccc2c(c1)CC(=O)N2,6.435
18,Cc1ncc2c(n1)CN(CC(=O)Nc1nncs1)CC2,10.92
19,Cc1ccc(N2CCCN(C(=O)c3cc(Cl)c[nH]3)CC2)nn1,-5.212
20,Cc1ccc(Cl)cc1N1CCC(CNC(=O)CC(F)(F)F)C1 (stereo not given),-9.569
21,Cc1cc(C)c(CNC(=O)N(C)CC2CCCCO2)c(=O)[nH]1 (stereo not given),-5.607
22,CCCOc1ccc(C(=O)N2CCN3CCNC(=O)C3C2)cc1Cl (stereo not given),-5.744
23,CN(C)CC1CSCCCN1S(=O)(=O)c1ccc(C(F)(F)F)cc1 (stereo not given),1.872
24,CS(=O)(=O)N1CCCC12CCN(Cc1nccs1)C2.O=C(O)C(F)(F)F (stereo not given),-1.689
25,CCOc1ccc(OCc2nccc(-c3cc(C(=O)O)ccn3)n2)cc1,-79.36
26,COc1cccc(Cn2c(=O)n(C)c(=O)c3sccc32)c1,-18.58
27,NCc1cccc(-c2cccnc2C(=O)NCCN2CCOCC2)c1,178.8

row,Structure (SMILES),Percent Effect [%]
1,Cc1nc(-c2noc3ccc(C(=O)NCCN4CCOCC4)cc23)cs1,-14.65
2,O=C(NCc1ccccc1CN1CCC(O)CC1)Nc1ccncc1,-8.548
3,Cn1cc(Br)cc(NC(=O)Cc2cccs2)c1=O,-8.828
4,CCn1c(CN(C)C)nnc1C1CCN(Cc2ccc(C)s2)CC1,-25.38
5,CCc1cc(N2CCSCC2)n2nc(C)c(C)c2n1,8.974
6,CC(C)NC1CCc2[nH]c(=O)ccc2C1.O=C(O)C(F)(F)F (stereo not given),105.5
7,CCCc1cc(CNC2CCN(c3nc(C)cc(C)n3)CC2)on1,99.03
8,COCCN(Cc1ccc(F)cc1Cl)C(=O)c1ccccn1,-0.554
9,Cn1cc(CN2C[C@@H]3OCCN(CC4CCCC4)[C@@H]3C2)cn1,-2.926
10,CNc1ccnc(N2C[C@@H](C)[C@](O)(C3CCC3)C2)n1,-0.8884
11,NC(=O)c1nnn(-c2ccc(Cl)cc2)n1,106
12,COC1CCCN(C(=O)c2sc(CC(C)C)nc2C)C1 (stereo not given),-1.564
13,CCCN1C[C@H]2CC[C@@H]1CN(c1nnc(C(C)C)s1)C2,100.1
14,O=C(CCc1ccccc1)N1CCn2cc(CN3CCCC3)nc2C1,5.739
15,O=C(CCN1CCCCC1)N1CCC(Cc2ccc(CO)cc2)C1 (stereo not given),-4.228
16,O=C([C@@H]1CCO[C@@H]2CCN(CC3CCOCC3)C[C@H]21)N1CCCC1,-12.21
17,Cc1nc(-c2c(-c3ccccc3)ncn2[C@H]2C[C@@H](C(=O)O)N(C)C2)co1,-9.295
18,O=C(C1CC2(CCNCC2)CN1)N1CCN(c2cccc(Cl)c2Cl)CC1 (stereo not given),3.67
19,Cc1nc(CCNC2CCN(Cc3ccccc3)C2)sc1C (stereo not given),-12.11
20,Cc1csc(CN2CC[C@H]3C(=O)N(c4cccnc4)CCO[C@H]3C2)n1,6.542
21,OC(COCc1ccccc1Cl)CN1CC(n2cccn2)C1 (stereo not given),-11.39
22,Cc1cnn(CC2CCCN2C(=O)c2ccc(Cl)cc2F)c1 (stereo not given),130.9
23,CN(CC(=O)NC(C)(C)C)Cc1nc(-c2ccccc2)c[nH]1,-12.75
24,CNS(=O)(=O)CC(=O)N(C1CCCC1)C1CC1,-5.548
25,COc1cc(-c2nc3c([nH]2)CCCNC3=O)ccc1O,101.7
26,O=C(CCn1cccn1)N1CC[C@@H](c2ccc3ccccc3c2)[C@H](O)C1,28.28
27,Cc1cc(C(C)NC(=O)Cn2nc(C)c3ccccc3c2=O)c(C)o1 (stereo not given),-1.65

row,Structure (SMILES),Percent Effect [%]
1,CN(C)C(=O)c1ccc2c(c1)N(C)C(CC(=O)NC(CO)CO)CO2 (stereo not given),0.9161
2,Clc1cc(N2CCN(C3CCOCC3)CC2)nc2[nH]ccc12,109.8
3,CC(C(=O)Nc1cccc(N2CCCCC2)c1)n1cncn1 (stereo not given),4.529
4,Cc1c(I)cccc1C(=O)NCc1ncc[nH]1,-7.865
5,CCc1nnc(CN2CCC(C3CCCCCN3C(C)=O)CC2)o1.Cl (stereo not given),2.52
6,CCC(NS(=O)(=O)N1CCOCC1)c1ccccc1OC (stereo not given),-7.282
7,O=C(c1cc2c(s1)CCCCC2)N1CCC(c2ncc[nH]2)CC1,88.07
8,O=C(CN1CCS(=O)(=O)CC1)NC1CCCCc2ccccc21 (stereo not given),-11.03
9,CNC(=O)c1cc2c(nc1NC(C)C)CCN(C(=O)NC(C)C)CC2,-1.585
10,COc1ccc(-c2cc3cccn(CC(=O)N4CCOCC4)c-3n2)cc1,153.8
11,Cn1ncc(C2CC(=O)NCc3nc4ccccn4c32)c1C1CC1 (stereo not given),1.817
12,CO[C@H]1CC[C@H]2[C@H]1OCCN2C(=O)c1ccc(C)nc1,6.779
13,CN1CCC(CNC(=O)Cc2ccc(N(C)C)cc2)CC1,-0.2873
14,CCn1ncc(NC(=O)c2cc(C3CC3)nc3c2c(C)nn3C)c1C,0.1323
15,CCOCc1ccccc1CNc1ccc2nncn2n1,-4.273
16,COc1ccnc(N2CCC3(CCCN(C(C)C)C3=O)C2)n1 (stereo not given),10.66
17,CCC1CN(C(=O)c2ccc(=O)[nH]c2)CCC(=O)N1Cc1ccccc1 (stereo not given),-17.04
18,CC(=O)N1CCN(CC2CCOc3ccccc3C2)CC1 (stereo not given),-15.11
19,O=C(Cc1ccc2c(c1)CCO2)Nc1cccnc1-n1cncn1,-24.6
20,Cc1nc(-c2ccccc2C(=O)O)cc(C2CCN(C(C)C)C2)n1 (stereo not given),107.2
21,O=C(CCc1cccs1)N1CCC(Nc2cccnn2)CC1,-8.369
22,Cc1ncsc1CCN(C)C(=O)c1ccc(CN2CCCCC2)cc1,-41.8
23,CCOc1ccc(NC(=O)c2cc3c([nH]c2=O)CCC3)cc1,108.3
24,CNC(=O)[C@@]12CCO[C@@H]1CCN(Cc1ccc3c(c1)OCO3)C2.O=C(O)C(F)(F)F,92.17
25,Cc1nccn1CC1CCCN(C(=O)c2cnn(C)c2)C1 (stereo not given),93.77
26,Cc1nc(CN2CCN(C(=O)COCc3ccccc3)CC2)no1,3.654
27,COc1ccc(NC(=O)C2CCCO2)cc1OCc1cccnc1 (stereo not given),5.381

row,Structure (SMILES),Percent Effect [%]
1,CN(C)C(=O)CN1CCN(c2ccnc3c(F)ccc(F)c23)CC1,6.891
2,COc1ccc2c(c1)[C@@H](CCNC(C)=O)CC(C)(C)O2,118.9
3,Cc1cc(CS(=O)(=O)C(C)c2ccc(F)cc2)on1 (stereo not given),-4.028
4,CC(C)c1cccc(-n2cc(O)c(C(=O)NCCCn3cccn3)n2)c1,-4.081
5,CS(=O)(=O)CCSc1cccc(C#N)c1,-1.405
6,CC(C)C(=O)N1CC[C@H]2N(C)CC[C@@]2(C(=O)Nc2ccccc2)CC1,108.6
7,CC1(C)CC(CC(=O)N2CC(C)(C)[C@@](C)(O)C2)CC(C)(C)N1,-10.88
8,O=c1[nH]c(CCN2CCCC(Cn3cncn3)C2)nc2ccccc12 (stereo not given),2.487
9,Cc1ccc(NC(=O)NCCCc2n[nH]c(N)c2C#N)cc1,1.349
10,COCCCC1(CO)CCCN(Cc2ccc(F)c(OC)c2)C1 (stereo not given),-7.879
11,O=C1OCCN1CCS(=O)(=O)c1cccc(Br)c1,-18.91
12,CCc1noc(C(C)N(C)Cc2ccc(OC)c(OC)c2)n1 (stereo not given),9.709
13,CCS(=O)(=O)N(C)C(=O)c1cc(C)n(-c2cccc(OC)c2)c1C,-13.82
14,O=C1CN(c2ccc(CNC(=O)NCc3ccoc3)cc2)CCN1,94.29
15,CCn1nc(C)cc1C(=O)Nc1cc(F)ccc1OCC1CCCO1 (stereo not given),-4.642
16,Cc1ccccc1C(NC(=O)Cn1cc(C2CC2)nn1)C1CC1 (stereo not given),6.908
17,CCn1cnnc1CNC(=O)N1CCN(c2cccs2)CC1,0.168
18,CN(Cc1ccco1)C1COC2(CCN(Cc3nccs3)CC2)C1.O=C(O)C(F)(F)F.O=C(O)C(F)(F)F (stereo not given),98.22
19,COCC(=O)NC[C@]1(O)CN(Cc2ccc3c(c2)OCCO3)C[C@H]1O,114.3
20,O=C(C1CCOCC1)N1C[C@H]2C[C@H](OCc3ccccc3)C[C@H]2C1,85.95
21,O=C(O)C(F)(F)F.O=c1ccc2c(n1CC1CCOCC1)CCN(Cc1ccoc1)CC2,125.5
22,Cc1nc(-c2ccc(S(=O)(=O)N3CCSCC3)cc2)co1,-2.351
23,CCCS(=O)(=O)NCC(C)c1ccc(F)c(F)c1 (stereo not given),-6.211
24,CC(C)(CNC(=O)C1(c2ccccc2)CCOCC1)C(=O)O,1.32

# From ChEMBL document CHEMBL3988442, “University of Dundee, Small-Polar-MMV Screening Library” (2021)
